Laboratory results: PubChem BioAssay (Tox21)
Results filed as inconclusive are left out. Activity calls are given as the source filed them. Calls follow the shape of the dose curve; as a rule, active = well fitted curve in the direction sought with a large enough effect in the repeat runs; inconclusive = weak or mixed curves; inactive = no such curve, though single readings can be large; an effect the other way counts as inactive or inconclusive.

Legend:
[1] = qHTS RealTime-Glo MT Cell Viability Assay in HepG2 cells - 40 hour (AID 1224870); also: nearly all actives have a fitted effect of over 50% in size; also: potency is read from the fitted curve at half-maximal effect
How it was run: (§1)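 HepG2 cells (600/well) mixed with RealTime-Glo MT reagent, settled 5 h at 37 C/5% CO2 before compound addition. Nonlytic NanoLuc luminescence from viable-cell prosubstrate reduction read repeatedly during 40 h treatment at 37 C.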

[2] = A CellTox Green Cytotoxicity Assay to monitor cytotoxicity in HEK293 cells - 40 hour (AID 1224871); also: nearly all actives have a fitted effect of over 45% in size
How it was run: (§2)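 Homogeneous no-lysis format: HEK293 cell suspension mixed with CellTox Green reagent, seeded, incubated 5 h at 37 C/5% CO2, then dosed by pintool with compound in DMSO.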

[3] = qHTS RealTime-Glo MT Cell Viability Assay in HEK293 cells - 16 hour (AID 1224872); also: nearly all actives have a fitted effect of over 50% in size; also: potency is read from the fitted curve at half-maximal effect; as to activity change, negative = cytotoxicity: top concentration of the series differs between compounds
How it was run: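 Nonlytic real-time viability readout: viable cells convert prosubstrate to NanoLuc substrate, giving luminescence proportional to live cell number. HEK293, 600 cells/well, compound added after 5 h, continuous culture at 37 C.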

[4] = qHTS RealTime-Glo MT Cell Viability Assay in HepG2 cells - 8 hour (AID 1224873); also: nearly all actives have a fitted effect of over 55% in size
How it was run: as §1

[5] = A CellTox Green Cytotoxicity Assay to monitor cytotoxicity in HEK293 cells - 24 hour (AID 1224875); also: series mostly up to about 77 µM; nearly all actives have a fitted effect of over 45% in size
How it was run: as §2

[6] = A CellTox Green Cytotoxicity Assay to monitor cytotoxicity in HepG2 cells - 16 hour (AID 1224876); also: nearly all actives have a fitted effect of over 45% in size
How it was run: (§3)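 Fluorescent DNA-binding dye, 600 HepG2 cells/well, 5 h preincubation then compound in DMSO; same plates read at 0–40 h, 37 C.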

[7] = A CellTox Green Cytotoxicity Assay to monitor cytotoxicity in HepG2 cells - 40 hour (AID 1224879); also: nearly all actives have a fitted effect of over 40% in size; also: potency is read from the fitted curve at half-maximal effect
How it was run: as §3

[8] = qHTS RealTime-Glo MT Cell Viability Assay in HepG2 cells - 32 hour (AID 1224877); also: nearly all actives have a fitted effect of over 55% in size; also: potency is read from the fitted curve at half-maximal effect
How it was run: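 Luminescence read-out: viable HepG2 cells reduce a prosubstrate to a NanoLuc substrate, giving a signal proportional to live cell number. Reads taken at 0, 8, 16, 24, 32 and 40 h of compound exposure at 37 C.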

[9] = A CellTox Green Cytotoxicity Assay to monitor cytotoxicity in HepG2 cells - 24 hour (AID 1224878); also: nearly all actives have a fitted effect of over 45% in size
How it was run: as §3

[10] = qHTS RealTime-Glo MT Cell Viability Assay in HEK293 cells - 40 hour (AID 1224874); settings: RealTime-Glo luminescence; max response: hits give low values; also: nearly all actives have a fitted effect of over 50% in size; also: potency is read from the fitted curve at half-maximal effect
How it was run: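 Measured as luminescence from the same continuously cultured HEK293 wells at successive time points (0, 8, 16, 24, 32, 40 h) after compound addition. Reagent present from seeding; dosing at 5 h; incubation 37 C.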
% is scaled to controls: 0 for no effect and ±100 for the full control effect.

CC(C)CCCC(C)NCCC(C)C (stereo unspecified)
inactive: Potency [1] | Potency [2] | Potency [3] | outcome [4] | Potency [5] | Potency [6] | Potency [7]

COc1ccc(COC=O)cc1
inactive: Potency [1] | Potency [2] | Potency [3] | outcome [4] | Potency [5] | Potency [6] | Potency [8] | Potency [9] | Potency [7]

O=C1OC(=O)c2cc([N+](=O)[O-])ccc21
inactive: Potency [1] | Potency [2] | Potency [3] | outcome [4] | Potency [5] | Potency [6] | Potency [9] | Potency [7]

Cc1onc(-c2ccccc2)c1-c1ccc(S(N)(=O)=O)cc1
inactive: Potency [1] | Potency [2] | outcome [4] | Potency [5] | Potency [8] | Potency [9] | Potency [7]

CCn1c(=O)c2c(nc(/C=C/c3ccc(OC)c(OC)c3)n2C)n(CC)c1=O
inactive: Potency [1] | outcome [4] | Potency [5] | Potency [6] | Potency [8] | Potency [9] | Potency [7]
active: Potency [3] 1.69 µM | Potency [10] 1.69 µM

CC(C)[C@H](N)C(=O)OCCOCn1cnc2c(=O)[nH]c(N)nc21
inactive: Potency [1] | Potency [2] | Potency [3] | outcome [4] | Potency [5] | Potency [6] | Potency [8] | Potency [9] | Potency [7]

CC(C=O)Cc1ccc(C(C)C)cc1 (stereo unspecified)
inactive: Potency [1] | Potency [2] | Potency [3] | outcome [4] | Potency [5] | Potency [9] | Potency [7]

COC(=O)C1=C(C)NC(C)=C(C(=O)OCC(C)=O)C1c1ccccc1[N+](=O)[O-] (stereo unspecified)
inactive: Potency [1] | Potency [2] | Potency [3] | max response [10] -9.05% | Potency [5] | Potency [6] | Potency [8] | Potency [9] | Potency [7]

NS(=O)(=O)c1cc(C2(O)NC(=O)c3ccccc32)ccc1Cl (stereo unspecified)
inactive: Potency [1] | Potency [2] | Potency [3] | outcome [4] | Potency [5] | Potency [6] | Potency [8] | Potency [9] | Potency [7]

CO
inactive: Potency [1] | Potency [2] | Potency [3] | outcome [4] | Potency [5] | Potency [6] | Potency [8] | Potency [9] | Potency [7]

COc1cc(C)cc(O)c1
inactive: Potency [1] | Potency [3] | outcome [4] | max response [10] -14.5% | Potency [5] | Potency [6] | Potency [8] | Potency [9] | Potency [7]

CCN1CCCC1CNC(=O)c1cc(S(N)(=O)=O)ccc1OC (stereo unspecified)
inactive: Potency [1] | Potency [2] | Potency [3] | outcome [4] | Potency [5] | Potency [6] | Potency [8] | Potency [9]
active: Potency [7] 43.6 µM

CCOC(=O)Cn1c(=O)sc2cccc(Cl)c21
inactive: Potency [1] | Potency [2] | Potency [3] | max response [10] -10.9% | Potency [5] | Potency [6] | Potency [8]

O=[N+]([O-])c1ccc(Oc2ccc([N+](=O)[O-])cc2)cc1
inactive: Potency [1] | Potency [2] | outcome [4] | Potency [5] | Potency [6] | Potency [8] | Potency [9] | Potency [7]

CN(C)N=Nc1ccccc1
inactive: Potency [1] | Potency [3] | outcome [4] | max response [10] 15% | Potency [5] | Potency [6] | Potency [8] | Potency [9] | Potency [7]

CCOC(=O)Nc1ccc2c(c1)N(C(=O)CCN1CCOCC1)c1ccccc1S2
inactive: Potency [1] | Potency [2] | Potency [3] | outcome [4] | Potency [5] | Potency [6] | Potency [8] | Potency [9] | Potency [7]

Cc1ccccc1Br
inactive: Potency [1] | Potency [3] | outcome [4] | max response [10] 5.36% | Potency [5] | Potency [6] | Potency [8] | Potency [9] | Potency [7]

CCCCCCCCCCCCI
active: Potency [1] 22 µM | Potency [8] 24.7 µM
inactive: Potency [2] | Potency [3] | outcome [4] | Potency [5] | Potency [9] | Potency [7]

CC(=O)c1ccc(C)cc1
inactive: Potency [1] | Potency [3] | outcome [4] | max response [10] -0.83% | Potency [5] | Potency [6] | Potency [8] | Potency [9] | Potency [7]

C=C(C)[C@H]1CC=C(C)CC1
inactive: Potency [1] | Potency [3] | outcome [4] | max response [10] 0.727% | Potency [5] | Potency [6] | Potency [8] | Potency [9] | Potency [7]

CCCc1ccccc1O
inactive: Potency [1] | Potency [2] | Potency [3] | outcome [4] | Potency [5] | Potency [9] | Potency [7]

NC(=O)CCCCC1CCSS1 (stereo unspecified)
inactive: Potency [1] | Potency [2] | Potency [3] | outcome [4] | Potency [5] | Potency [8] | Potency [9]

NCC[C@H](O)C(=O)N[C@@H]1C[C@H](N)[C@@H](O[C@H]2O[C@H](CN)[C@@H](O)[C@H](O)[C@H]2O)[C@H](O)[C@H]1O[C@H]1O[C@H](CO)[C@@H](O)[C@H](N)[C@H]1O
inactive: activity change, negative = cytotoxic [1] -0.912% [at 0.29 µM] | cytotoxicity increase [2] -3.46% [at 0.29 µM] | activity change, negative = cytotoxicity [3] -0.0333% [at 0.29 µM] | viability change, negative = cytotoxic [4] -0.5% [at 0.29 µM] | activity change [5] 2.36% [at 0.29 µM, hits give high values] | cytotoxicity increase [6] -3.16% [at 0.29 µM] | activity change, negative = cytotoxic [8] -1.54% [at 0.29 µM] | cytotoxicity [9] -1.2% [at 0.29 µM] | cytotoxicity increase [7] -4.11% [at 0.29 µM]

O=c1[nH]c(=O)n([C@H]2O[C@H](CO)[C@@H](O)[C@@H]2O)cc1/C=C\Br
inactive: Potency [1] | Potency [3] | outcome [4] | max response [10] 3.79% | Potency [5] | Potency [6] | Potency [8] | Potency [9] | Potency [7]
